Shown is part of a subset that was picked to be rich in hits.
Cruzain noTriton: blocks cruzain activity in detergent-free assay | P25779 | purified cruzain, Z-FR-AMC fluorescence, no detergent | Potency, µM, without a hit: max response, negative = inhibition, most hits filed as inhibitors | 200,000 compounds, 2.3% hits | AID 1476;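 also: plate controls were enzyme without inhibitor for no effect and buffer without enzyme for full effect; nearly all actives have a fitted effect of over 40% in size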
Target sequence (P25779 123-467 limits assumed): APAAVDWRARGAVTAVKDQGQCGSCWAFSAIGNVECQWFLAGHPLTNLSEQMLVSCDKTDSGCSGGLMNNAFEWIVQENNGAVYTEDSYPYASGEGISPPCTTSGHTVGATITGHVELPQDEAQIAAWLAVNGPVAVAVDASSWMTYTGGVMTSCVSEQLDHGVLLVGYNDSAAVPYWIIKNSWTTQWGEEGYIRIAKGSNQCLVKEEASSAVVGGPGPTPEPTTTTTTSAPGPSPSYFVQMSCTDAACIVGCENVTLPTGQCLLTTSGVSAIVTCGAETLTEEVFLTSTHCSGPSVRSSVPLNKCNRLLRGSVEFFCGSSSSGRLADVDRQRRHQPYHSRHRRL
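Purified cruzain at 1.5 nM, pre-incubated 15 min with compound at room temperature in 100 mM sodium acetate pH 5.5, 5 mM DTT, 0.00005% Triton X-100. Reaction started with 2 uM Z-FR-AMC; AMC fluorescence increase over 60 s gives rate.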
Cruzain Triton: inhibitors of Trypanosoma cruzi cruzain with detergent; P25779; purified cruzain, Z-FR-AMC fluorescence, 0.01% Triton; Potency, µM, without a hit: max response, negative = inhibition, most hits filed as inhibitors; 200,000 compounds, 0.43% hits; AID 1478;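 also: plate controls were neutral wells for no effect and buffer without enzyme for full effect; nearly all actives have a fitted effect of over 40% in size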
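Sodium acetate buffer (100 mM, pH 5.5) containing 5 mM DTT and 0.01% Triton X-100 hosted 1.5 nM cruzain and test compound for 15 min at room temperature. Cleavage of 2 uM Z-FR-AMC was then tracked by fluorescence.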
NS1 function inh: blocks influenza NS1 protein function. Potency, µM (series often up to 46.1 µM), for the others: at the top dose activity, positive = more growth. 270,000 compounds, 0.4% hits; calls by dose curve; also: actives are rising curves; nearly all actives have a fitted effect of over 50% in size
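In this qHTS, NS1 from influenza A is expressed in budding yeast, where it slows growth. Cells are switched from glucose to 2% galactose medium (pH 6.0, -URA), treated with compound, and growth recovery is read at OD600.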
* hit, by the source's call; ? = inconclusive; · = no result shown; ! = a repeat was not active. Unless noted, calls follow the shape of the dose curve; as a rule, active = well fitted curve in the direction sought with a large enough effect; inconclusive = small, poorly fitted or top-dose-only effect, or another doubt; inactive = no such curve, though single readings can be large; an effect the other way counts as inactive or inconclusive. Potency is read from the fitted curve at half-maximal effect.

SMILES | Cruzain noTriton | Cruzain Triton | NS1 function inh
COc1ccc(C(=O)C2CCCN(C(=O)CCc3ccccn3)C2)c(C)c1 (configuration not stated) | · | · | -3.0%
Cn1c(-c2nc(-c3ccccc3)cs2)nc2ccccc21 | 11.8% | -1.0% | ·
N#CC(=Cc1ccc(O)c(O)c1)C(N)=S | -22.5% | -11.1% | 11.8%
COc1cccc(C(=O)N2CCc3c([nH]c4ccccc34)C2c2ccc(SC)cc2)c1 (configuration not stated) | 19.3% | 4.7% | ·
O=C(NCC1CCCCC1)c1nnc(C(=O)NCC2CCCCC2)c2c1[nH]c1ccccc12 | -0.7% | 2.0% | ·
O=c1c2[nH]c3ccc(Cl)cc3c2ncn1CCN1CCCCC1 | -11.8% | -4.8% | 4.9%
Cc1cccc(OCC(=O)Nc2ccc(N3CCN(S(C)(=O)=O)CC3)cc2)c1C | 12.6µM* | 7.7% | 6.2%
N#Cc1c(NC(=O)CCn2cnc3ccccc3c2=O)oc(-c2ccccc2)c1-c1ccccc1 | 31.6µM* | 5.4% | ?
O=C(CN1CCN(c2nc(-c3ccc(F)cc3)cs2)CC1)Nc1ccc2c(c1)OCO2 | 25.1µM* | -5.3% | ?
CC(C)CCN1CC(O)=C(c2nc(-c3ccc(Cl)cc3)cs2)C1=N | 25.1µM* | 1.6% | -1.5%
C=CCN1CC[C@]23c4c5ccc(O)c4OC2C(=O)CC[C@]3(O)C1C5 (some centres not stated) | 16.1% | 8.6% | ·
O=C(CN1c2ccccc2S(=O)(=O)c2ccccc21)Nc1ccccc1Cl | ? | -6.9% | ·
CCOC(=O)C(Cc1ccccc1)C(=O)Nc1ccc(NC(=O)C(Cc2ccccc2)C(=O)OCC)cc1 (configuration not stated) | 7.94µM* | -2.0% | 9.1%
Cc1ccc(C)c(CN2C(=O)c3ccccc3S(=O)(=O)c3ccc(C(=O)N4CCCC4)cc32)c1 | ? | -2.0% | ·
Cc1ccc(C(=O)c2ccc([N+](=O)[O-])cc2)cc1 | -1.3% | 2.0% | 6.7%
CCn1c(=O)cc(OCC(=O)N(C)c2ccc(OC)cc2)c2ccccc21 | -8.5% | 1.9% | ·
O=C(N/N=C\c1cc([N+](=O)[O-])ccc1N1CCCC1)c1ccccn1 | · | · | 2.7%
Cc1ccc(OCCSCc2nc3ccccc3[nH]2)cc1 | -9.1% | -19.6% | -88.6%
COC(=O)N/N=C/c1cccc(OC(=O)c2ccc3c(c2)OCO3)c1 | · | · | -11.5%
Cc1cc(C)nc(/N=C(/NC(=O)Nc2ccc(Cl)c(Cl)c2)Nc2cccc(Cl)c2)n1 | 7.94µM* | 0.0% | -2.4%
Cc1nc(N2CCOCC2)c2nc(-c3ccccc3)n(CC(C)(C)CN(C)C)c2n1 | -0.4% | -5.5% | ·
COc1ccc(NC(=O)Cn2cc(S(=O)(=O)c3ccccc3)c(=O)c3cc(C)ccc32)cc1Cl | 25.1µM* | -4.0% | ·
O=C(NC1CCS(=O)(=O)C1)c1c(NC(=O)C2COc3ccccc3O2)sc2c1CCCC2 (configuration not stated) | -7.7% | -3.8% | 15.2%
COc1ccccc1/C=C/c1nc(C#N)c(N2CCN(C)CC2)o1 | 25.1µM* | -29.2% | ·
O=C(CSc1oc(-c2ccccc2)nc1S(=O)(=O)c1ccc(Cl)cc1)Nc1ccc(F)cc1 | 5.8% | -4.6% | ·
SMILES | Cruzain noTriton | Cruzain Triton | NS1 function inh
COc1ccc(Br)cc1/C=N/NC(=O)Cn1nnnc1N | · | · | 3.8%
Cc1n[nH]c(=S)n1/N=C/c1ccc(-c2ccccc2[N+](=O)[O-])o1 | -6.9% | -1.8% | -1.7%
COc1ccc(NC(=O)c2cccc(N3CCCS3(=O)=O)c2)cc1OC | -10.3% | 1.9% | ·
Cc1ccc(N(CC(=O)N/N=C/c2ccc(OC3CSC3)cc2)S(=O)(=O)c2ccccc2)c(C)c1 | 15.8µM* | -4.9% | ?
O=C(N/N=C/c1cccc2ccccc12)c1ccccc1Cl | · | · | -44.3%
CCCBr | -6.6% | 3.5% | ·
CC(C)CC(C(=O)Nc1oc(-c2ccccc2)c(-c2ccccc2)c1C#N)N1C(=O)c2ccccc2C1=O (configuration not stated) | 3.16µM* | -3.4% | 12.1%
Cc1cc(C)c(NC(=O)C(C)n2nnc3sc(-c4ccccc4)cc3c2=O)c(C)c1 (configuration not stated) | ? | 3.7% | ·
CN1CCN(c2ncc3nc(-c4cccc(C#N)c4)c(=O)n(C)c3n2)CC1 | ? | 17.8µM* | ·
CN(C)c1ccc(NC(=O)c2sc(SCC(=O)Nc3ccc(Br)cc3)nc2N)cc1 | 10µM* | 5.7% | 21.9%
CCCc1nc2ccccc2c(=O)n1NC(=O)c1c(O)c2ccccc2n(C)c1=O | · | · | 4.0%
COc1ccc(N2CCN(C(=O)c3c(C)oc4ncn(CC(C)C)c(=O)c34)CC2)cc1 | -9.1% | -2.1% | ·
C[C@@H](C(=O)Nc1ccc2ccccc2c1)[C@@H]1C[C@@]1(C)[C@@H](NC(=O)Oc1ccc(F)cc1)c1ccccc1 | 7.94µM* | 3.2% | ·
COc1ccc(Cl)cc1NC(=O)c1ccc(CN2C(=O)CCn3nc(C)cc32)cc1 | ? | -4.4% | ·
CCCCN(C)CCNC(=O)c1nn(-c2ccc(OC)c(Cl)c2)c(=O)c2c1c1ccccc1n2C | -1.5% | 0.1% | ·
Cc1ccc2onc(CC(=O)N3CCN(c4ccc(F)cc4)CC3)c2c1 | 25.1µM* | 28.2µM* | ·
S=C(Nc1ccccc1)Nc1ccc(OCc2ccccc2)cc1 | 12.6µM* | 5.1% | 0.9%
CC(C)c1cccc2nc3c(c(C(C)(C)C)c12)Cn1c-3cccc1=O | ? | -8.2% | ·
COc1ccc(OC)c(-c2csc(NC(=O)C3c4ccccc4Oc4ccccc43)n2)c1 | 20µM* | 0.7% | 18.0%
C=CCNC(=S)N/N=C/c1ccc(-c2ccc(OC)cc2)o1 | · | · | 1.7%
Cc1ccc(-n2cnc3cc(C(=O)NCc4ccccc4Cl)ccc32)c(C)c1 | ? | -0.3% | ·
COc1cc(/C=N/NC(=O)c2ccc(N)cc2)ccc1OC(=O)c1cccc(C)c1 | · | · | -19.4%
CCCCCn1c(N)c(-c2nc3ccccc3o2)c2c([N+](=O)[O-])nn(CC)c(=O)c21 | 10µM* | -4.7% | -8.0%
CCOc1ccccc1NC(=O)Nc1ccc(Cl)cc1 | -10.1% | -9.7% | ?
COc1ccc(N2CSC3=C(C#N)C(c4cc(OC)ccc4OC)CC(=O)N3C2)c(OC)c1 (configuration not stated) | 3.0% | -9.8% | -35.7%
SMILES | Cruzain noTriton | Cruzain Triton | NS1 function inh
CCC(=O)NCCc1nc2ccccc2n1Cc1ccccc1 | -16.7% | -0.4% | -8.0%
NC(=O)c1c(NC(NC(=O)c2ccco2)C(=O)c2ccc(Cl)cc2)sc2c1CCCC2 (configuration not stated) | -14.8% | -12.5% | 25.0%
Cc1ccc(Cn2cc(CCC(=O)NCC(C)c3ccccc3)c3ccccc32)cc1 (configuration not stated) | -14.6% | -2.1% | ·
COc1cccc2c1CCC1=CC(=O)CC[C@@]12C | 6.2% | -2.2% | ·
O=C(CSc1ncnc2scc(-c3ccc(Cl)cc3)c12)NCc1ccc2c(c1)OCO2 | ? | -0.7% | 13.9%
CCOc1ccc(CCNC(=O)c2nccnc2C(=O)O)cc1OCC | · | · | 1.7%
Cc1ccccc1OCC(=O)Nc1ccc(N2CCN(S(C)(=O)=O)CC2)cc1 | ? | 8.3% | -1.3%
CN(C)CCC[C@@H]1c2ccccc2Oc2ccc(C(F)(F)F)cc21 | -3.1% | 0.4% | -8.1%
CCCn1c(-c2ccc(F)cc2)nc2c(NCCCN3CCCCC3C)nc(C)nc21 (configuration not stated) | 0.4% | 1.7% | ·
CCOC(=O)c1sc(Nc2nc3c(F)cccc3s2)cc1C | 15.8µM* | 0.8% | 15.2%
COc1ccc(CNC(=O)Cn2nnc(-c3ccc(NC(=O)C4CCCCC4)cc3)n2)cc1 | 10µM* | 3.0% | 7.8%
Cc1ccc(-c2c3c(=O)n(C)c(=O)n(C)c3c3c(C(F)(F)F)nc4ccccc4n23)cc1 | ? | -0.7% | ·
CCOC(=O)C1=C(C)N=c2s/c(=C\c3ccc(OCC(=O)O)cc3)c(=O)n2C1c1ccccc1 (configuration not stated) | · | · | 17.2%
Cc1nn(-c2ccccc2)c(C)c1C(=O)OCC(=O)NC(=O)NC1CCCC1 | 8.4% | -4.6% | 4.6%

Screens as filed in PubChem.
